Screening data from PubChem BioAssay.
HTT ATP protect = protects HTT-Q103 PC12 cells, measured by ATP. Potency, µM (highest dose often 56.4 µM), for inactives: cytoprotection (ATP increase), hits mostly activators. 0.14% of 230,000 active. PC12 HTT-Q103 induced, cytoprotection, ATP luminescence, 40 h; active = well fitted curve in the direction sought with a large enough effect; inconclusive = small, poorly fitted or top-dose-only effect, or another doubt; inactive = no such curve, though single readings can be large; an effect the other way counts as inactive or inconclusive; also: % of control where 0% means no effect; nearly all actives have a fitted effect of over 45% in size
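Cells were plated at 1500 per well in phenol red-free DMEM with 5% equine and 5% calf serum. Tebufenozide (100 nM final) and compounds were added, then ATPlite reagent, and luminescence was read.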
JMJD2E inh = JMJD2E (human) inhibition; Potency, µM (series often up to 57.1 µM), for the others: top-dose activity change, negative = inhibition, hits mostly inhibitors; JMJD2E catalytic domain, FDH-coupled NADH fluorescence (FDH is formaldehyde dehydrogenase); 1.6% of 230,000 active; B2RXH2; AID 2147;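 also: 0% = wells with enzyme and -100% = buffer wells without enzyme; nearly all actives have a fitted effect of over 50% in size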
HttQ103 aggreg = reduces HttQ103-GFP aggregates in PC12 cells | PC12 HttQ103-GFP aggregates, Acumen cytometry, 40 h | Potency, µM (titrated, usually from 46.1 µM), for the others: top-dose activity change, negative = inhibition, hits mostly inhibitors | 1.1% of 220,000 active; active = well fitted curve in the direction sought with a large enough effect; inconclusive = small, poorly fitted or top-dose-only effect, or another doubt; inactive = no such curve, though single readings can be large; an effect the other way counts as inactive or inconclusive; also: % is scaled to controls: 0 for no effect and ±100 for the full control effect; nearly all actives have a fitted effect of over 60% in size
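PC12 cells with ecdysone-inducible HTT exon1 Q103-GFP, induced by 100 nM tebufenozide, given compounds in a concentration series. GFP aggregates (1–25 um, 6 SD above background) counted in lysates by laser-scanning cytometry, 488 nm excitation.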
HPGD block = HPGD (human) dehydrogenase inhibition. AID 894. purified HPGD, NADH fluorescence kinetic, PGE2 substrate. 4.3% of 150,000 active. Potency, µM, for the others: at the highest dose activity change, negative = inhibition, most hits filed as inhibitors; also: % is scaled to controls: 0 for no effect and ±100 for the full control effect
Target sequence (P15428 whole entry, looked up): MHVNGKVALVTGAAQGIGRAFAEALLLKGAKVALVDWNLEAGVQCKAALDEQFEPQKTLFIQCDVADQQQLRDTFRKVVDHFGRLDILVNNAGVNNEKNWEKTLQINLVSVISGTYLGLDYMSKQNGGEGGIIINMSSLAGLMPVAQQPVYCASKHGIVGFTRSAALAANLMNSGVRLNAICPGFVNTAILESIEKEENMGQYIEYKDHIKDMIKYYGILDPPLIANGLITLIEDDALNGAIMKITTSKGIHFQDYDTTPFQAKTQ
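NADH formation kinetics: reaction with 30 uM PGE2 and 1 mM NAD+ (final), 20 nM enzyme, Tris-HCl pH 8 with Tween 20, after 15 min compound preincubation at room temperature. Fluorescence change, last versus first of five reads.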
ALDH1A1 inh = inhibitors of human aldehyde dehydrogenase 1A1. AID 1030. 7.3% of 220,000 active. P00352. Purified ALDH1A1, NADH fluorescence, propionaldehyde substrate. Potency, µM (doses to about 75.3 µM), inactives show at the top dose activity, negative = inhibition, most hits filed as inhibitors;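 also: plate controls were no enzyme wells and a reference inhibitor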
Target sequence (P00352 whole entry, looked up): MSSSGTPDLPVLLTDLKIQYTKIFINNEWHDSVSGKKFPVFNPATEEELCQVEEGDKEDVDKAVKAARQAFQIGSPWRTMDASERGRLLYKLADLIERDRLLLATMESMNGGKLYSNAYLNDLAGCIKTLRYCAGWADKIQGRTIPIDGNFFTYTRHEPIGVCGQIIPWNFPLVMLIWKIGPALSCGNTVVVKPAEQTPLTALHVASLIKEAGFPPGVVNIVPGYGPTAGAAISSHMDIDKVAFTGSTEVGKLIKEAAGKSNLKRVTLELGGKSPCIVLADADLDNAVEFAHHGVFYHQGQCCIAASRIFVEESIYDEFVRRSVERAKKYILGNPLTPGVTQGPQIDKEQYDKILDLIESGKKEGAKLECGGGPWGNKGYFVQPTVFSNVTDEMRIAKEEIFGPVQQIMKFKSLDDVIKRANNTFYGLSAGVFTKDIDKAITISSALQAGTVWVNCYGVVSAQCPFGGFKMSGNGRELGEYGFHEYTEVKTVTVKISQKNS
LMNA splice mod = LMNA splicing modulation; HeLa LMNA splicing GFP/RFP minigene ratio, 48 h; Potency, µM (top dose mostly 46.1 µM), inactives show at the highest dose ratio change, negative = inhibition, hits mostly inhibitors; 0.01% of 200,000 active; AID 1487; active = well fitted inhibition curve with a large enough effect in the signal ratio, with a control signal flat, not every such curve was filed as active; inconclusive = small, poorly fitted or top-dose-only effect, or effect the other way, or a change in a side signal; the % refers to the signal ratio; also: % is scaled to controls: 0 for no effect and ±100 for the full control effect
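S3 HeLa cells stably expressing lamin A-EGFP splicing minigene plus DsRed2, 600 cells/well, 48 h compound exposure at 37C. Laser-scanning cytometry; analysed as GFP (500-530 nm)/RFP (575-640 nm) total intensity ratio; 0.5% DMSO vehicle.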
Active calls of the source: *; ? = inconclusive; · = no result shown; [ ] = remark or other dose. Sampled rows, rich in hits. Any-hit rate of the full collection: about 9.2%. Unless noted, calls follow the shape of the dose curve; as a rule, active = well fitted inhibition curve with a large enough effect (not every such curve was filed as active); inconclusive = small, poorly fitted or top-dose-only effect, or another doubt; inactive = no such curve, though single readings can be large or run the other way. Potency is read from the fitted curve at half-maximal effect.

SMILES	HTT ATP protect	JMJD2E inh	HttQ103 aggreg	HPGD block	ALDH1A1 inh	LMNA splice mod
O=C1NC(=NCc2ccccc2)S/C1=C/c1ccc(O)cc1	-26.8%[10 µM]	-0.8%	7.0%	2.82µM*	-7.7%	-11.6%
Cc1ccc(O)c(C(=O)c2cnc3c(c2)COc2ccc(C)cc2-3)c1	22.2%[1.9 µM]	-5.9%	?	17.8µM*	-4.1%	?
CC(OC(=O)CN1C(=O)C2C3C=CC(C4CC34)C2C1=O)C(=O)c1ccccc1 (stereo not drawn)	17.6%[10 µM]	6.3%	-2.0%[9.22 µM]	·	·	·
COc1ccccc1CC(=O)N1CCN(c2cccc(C(F)(F)F)c2)CC1	11.2%[10 µM]	0.8%	12.6µM*	-6.8%	-0.4%	?
Cc1c(C#N)c(NC(=O)CCl)n(Cc2ccccc2)c1C	-58.2%	-6.1%	3.98µM*	·	-6.6%	·
COC(=O)c1ccc(NC(=O)CN2C(=O)C3C4C=CC(C4)C3C2=O)cc1 (stereo not drawn)	4.4%[10 µM]	-2.2%	14.1%	20µM*	3.1%	5.3%
CCOC(=O)C1CCCN(S(=O)(=O)c2ccc(OC)cc2)C1 (stereo not drawn)	-8.1%	1.5%	20.1%	-5.3%	3.16µM*	0.9%
CCNc1ccc(S(=O)(=O)N(C)C)cc1NCC(=O)Nc1ccc(Br)cc1F	24.7%[10 µM]	-1.2%	5.9%	-21.7%	-1.0%	?
CC(C)(C)Nc1oc(-c2ccccc2)nc1-c1ccc(C(F)(F)F)cc1	·	1.9%	·	-9.1%	15.1%	·
CC[C@H]1[C@@H]2C=C[C@@H]3[C@H]4C/C=C\C(=O)NCCC[C@@H]5NC(=O)C(=C5O)C(=O)CC[C@@H]4C[C@@H]3[C@H]2C[C@H]1C	-184.2%	·	·	·	-0.7%	·
O=C(O)c1ccc2c(=O)n(-c3ccccc3F)c(=S)[nH]c2c1	-34.5%	?	0.8%	·	-5.1%	·
Cc1ccc(/C=N/n2c(-c3ccc(Cl)cc3)n[nH]c2=S)o1	7.7%[10 µM]	3.1%	13.5%[9.22 µM]	·	·	·
Oc1ccc(/C=N/NC(=S)NCCN2CCOCC2)c(O)c1	-16.1%	35.5µM*	10.2%	·	-3.3%	?
CCOC(=O)C1CCN(S(=O)(=O)c2ccc(OC)c(Cl)c2Cl)CC1	17.5%	-0.7%	-0.7%	-19.8%	6.31µM*	1.5%
CNC(=S)NNC(=O)CSCc1c(Cl)cccc1Cl	-24.2%[10 µM]	0.2%	-23.3%[9.22 µM]	·	-4.2%	·
COc1ccccc1NS(=O)(=O)c1ccc(O)c(NC(=S)NCC2CCCO2)c1 (stereo not drawn)	8.6%[10 µM]	-9.7%	-1.2%[9.22 µM]	·	5.62µM*	3.6%[46 µM]
CCN(C(=O)CSc1nnnn1-c1ccccc1)C1CCS(=O)(=O)C1 (stereo not drawn)	3.6%[10 µM]	-2.0%	19.2%	·	?	-2.0%[46 µM]
COc1cccc(/C=N/Nc2ccc(C(=O)O)cc2)c1O	-124.7%	-19.5%	31.1%	·	10.9%	13.2%[46 µM]
c1ccc2c(c1)C(=Nn1cnnc1)c1ccccc1-2	-14.0%	-3.6%	-18.6%	0.7%	?	-2.3%
Cc1ccc(-c2n[nH]c(=S)n2/N=C\c2ccco2)cc1	4.8%[10 µM]	-12.3%	7.4%	22.4µM*	-5.5%	-2.3%
CC(Cl)C(=O)c1ccc2c(c1)CCN2C(=O)C1CC1 (stereo not drawn)	-47.6%	?	-5.9%	·	1.41µM*	·
Cc1nonc1C(=O)N/N=C/c1ccc(O)cc1O	25.3%[10 µM]	3.8%	7.2%[9.22 µM]	·	8.5%	?
Cc1ccc(S(=O)(=O)Nc2cccc3cccnc23)cc1	-42.1%	18.5%	12.6µM*	-26.1%	?	?
CN(C)/C=C/C(=O)c1cccc(Cl)c1	-8.6%[10 µM]	-13.2%	?	25.1µM*	?	-15.0%
Cn1c(-c2ccccc2)cnc1SCc1nc2ccccc2c(=O)[nH]1	-27.9%[10 µM]	-6.4%	-8.9%	-20.9%	31.6µM*	-3.4%
SMILES	HTT ATP protect	JMJD2E inh	HttQ103 aggreg	HPGD block	ALDH1A1 inh	LMNA splice mod
O=C(N/N=C(\c1ccccc1)c1ccccn1)c1cccc([N+](=O)[O-])c1	-139.3%	-5.1%	6.31µM*	·	17.8µM*	17.1%[46 µM]
CCCCN(C(=O)CSc1nncn1-c1ccccc1OC)c1c(N)n(Cc2ccccc2)c(=O)[nH]c1=O	-1.0%	10.2%	17.3%	·	2.24µM*	-7.0%[46 µM]
CCC(C)Nc1nc(C)nc2c1oc1ccccc12 (stereo not drawn)	?	-18.1%	33.8%[9.22 µM]	·	·	·
CCc1ccc(CNC(=O)c2ccc(CS(=O)(=O)Cc3ccccc3C)o2)cc1	·	·	·	·	·	7.2%[46 µM]
COc1ccc2c(c1)CCc1c(C(=O)NCc3ccc(Cl)cc3)noc1-2	-14.4%	0.7%	-9.8%[9.22 µM]	-2.4%	12.6µM*	6.1%
COc1ccc(-n2c(Cc3ccccc3)nnc2SCC(=O)N2CCCc3ccccc32)cc1	2.1%[10 µM]	0.0%	-7.3%	-17.2%	11.2µM*	0.9%
O=C(Nc1nccs1)c1ccc(-c2ccc(Cl)cc2)o1	0.5%[10 µM]	?	-4.7%[9.22 µM]	·	-11.8%	-5.8%[46 µM]
Cc1noc(C)c1-c1ccc2ncnc(NCc3cccnc3)c2c1	-59.6%	·	·	·	1.3%	3.98µM*
CCOC(=O)N(CC)OC(=O)Nc1ccc(Cl)cc1	12.2%	6.3%	-14.5%	-8.4%	4.47µM*	-0.6%
COc1ccc(-n2c(Cc3cccn3C)nnc2SCC(=O)Nc2ccccc2F)cc1	9.3%[10 µM]	-15.2%	10.4%	0.5%	15.8µM*	-7.4%
CCOc1ccc(/C=C2\NC(=S)NC2=O)cc1	18.0%[10 µM]	-4.7%	23.5%[9.22 µM]	·	·	·
Cc1ccc(-n2c(C)cc(/C=N/Nc3ccc([N+](=O)[O-])cn3)c2C)cc1	-12.9%	2.7%	10.3%	-4.9%	10µM*	8.9%
COc1ccc(C(=O)c2ccc(OC)cc2O)c(O)c1	-5.3%	1.2%	-17.2%	·	7.4%	-8.5%
Cc1ccc(O)c(-c2cc(C(F)(F)F)[nH]n2)c1	-31.2%	-13.0%	-16.1%	14.1µM*	7.9%	5.4%
O=C(Nc1ccccc1)Nc1ccc(C(=O)N2CCOCC2)cc1	18.3%	-2.9%	-6.6%	15.8µM*	3.1%	-7.0%
Cc1cc2oc3c(c(=O)c2cc1C)C(c1ccc(F)cc1)N(CCCN1CCOCC1)C3=O (stereo not drawn)	-18.2%[10 µM]	-3.3%	?	-17.7%	7.08µM*	1.9%
Cc1ccc(-n2c(Cl)c(Cl)nc(Cl)c2=O)cc1	·	-21.8%	4.47µM*	2.51µM*	0.631µM*	?
COc1ccc(CNc2ncncc2-c2cccc(C#N)c2)c(OC)c1	17.6%	·	·	·	-15.0%	-3.7%
CCOc1ccc(N2C(=O)CC(NCCc3ccc(S(N)(=O)=O)cc3)C2=O)cc1 (stereo not drawn)	-12.6%	-6.9%	4.1%	1.8%	?	4.7%
CC(C)c1ccc(C2CC(=O)c3cnc(N4CCc5ccccc5C4)nc3C2)cc1 (stereo not drawn)	0.8%	10.9%	-6.4%	-20.2%	-9.7%	15.0%
